# Screening data (PubChem)
# STAT3 SMM – STAT3 binders, primary screen, biochemical, small molecule microarray, single point, set 2; His-STAT3 binding, anti-His fluorescence; calls only; 0.2% of 17,000 active; AID 624138, 2012;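 active = compounds whose four printed spots each show fluorescence over background unusually high for their array block, chance value under 7%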
# NFkB binder – binders of NF-kB p50 subunit, primary screen, biochemical, small molecule microarray, anti-His fluorescence; 1.3% of 17,000 active; anti-His fluorescence binding; AID 624139, 2012; calls only; Nuclear factor NF-kappa-B p105 subunit (Homo sapiens), P19838;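 active = spot fluorescence over background significantly raised, with a chance value under 7% in all four replicate spots of the compound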;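 note: probe protein is his-tagged human p50 processed subunit at 1 µg/ml; raw spot fluorescence signals with no normalization applied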
# Target sequence (P19838 1-433 limits assumed): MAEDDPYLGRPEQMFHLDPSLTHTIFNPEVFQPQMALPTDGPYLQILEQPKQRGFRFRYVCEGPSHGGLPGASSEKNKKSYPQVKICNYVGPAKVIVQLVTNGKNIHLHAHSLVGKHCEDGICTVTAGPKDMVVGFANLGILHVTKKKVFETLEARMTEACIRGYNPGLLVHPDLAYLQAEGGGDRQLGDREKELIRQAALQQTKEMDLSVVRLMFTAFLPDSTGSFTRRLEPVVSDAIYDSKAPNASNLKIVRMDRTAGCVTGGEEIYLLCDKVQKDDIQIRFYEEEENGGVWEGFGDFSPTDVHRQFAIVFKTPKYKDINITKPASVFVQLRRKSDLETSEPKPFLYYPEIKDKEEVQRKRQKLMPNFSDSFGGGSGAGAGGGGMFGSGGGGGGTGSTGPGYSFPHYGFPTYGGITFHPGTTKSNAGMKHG
# p53 mut binder – binders of human mutant p53, primary screen, biochemical, small molecule microarray, anti-GST fluorescence; 0.4% of 17,000 active; calls only; small molecule microarray binding; mutant tumor protein p53 (GST-tagged), Homo sapiens;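 active = compounds whose four printed spots each glow above background more than chance allows, each with a p-value under 7%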
# Myc binder – binders of human c-Myc, primary screen, biochemical, small molecule microarray, anti-His fluorescence; Myc proto-oncogene protein (Homo sapiens), P01106; His-c-Myc binding; calls only; 1.5% of 17,000 active; AID 624141, 2012;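 active = spot fluorescence over background with P-value below 7% in all four replicate spots, showing protein binding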;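 note: score is binary with 100 for all four spots passing and 0 otherwise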
# * = called active by the depositor; i = inactive; + = active, no number. An excerpt weighted towards active compounds, which were near 2.1% of everything screened.
SMILES,STAT3 SMM,NFkB binder,p53 mut binder,Myc binder
COCCOC(=O)N1C(=O)[C@@]2(c3cc(C#CCC(C(=O)OC)C(=O)OC)ccc31)[C@H](c1ccc(OCCO)cc1)N1[C@H](c3ccccc3)[C@H](c3ccccc3)OC(=O)[C@H]1[C@@H]2C(=O)N1CCN(c2ncccn2)CC1,i,+,i,i
C=CC[C@@]12C[C@@H](OC)C(=O)C(OC)=C1O[C@H](c1ccc3c(c1)OCO3)[C@H]2C,i,i,i,i
N#CCCn1cc(CO)c(-c2ccc(Cl)cc2)n1,i,i,i,i
Cc1noc(C)c1S(=O)(=O)Nc1ccc2c(c1)C(=O)N([C@H](C)CO)C[C@H](C)[C@@H](CN(C)C(=O)Nc1cccc3ccccc13)OCCCC[C@H](C)O2,i,+,i,+
Cc1noc(C)c1NC(=O)Nc1ccc2c(c1)C(=O)N([C@@H](C)CO)C[C@@H](C)[C@@H](CN(C)C(=O)C1CCCCC1)OCCCC[C@H](C)O2,i,i,i,+
OC1c2ccccc2-c2c3c(cc4c2C1NCC4)OCO3 (stereo not drawn),i,+,i,+
C[C@@H]1CN([C@@H](C)CO)C(=O)c2cc(NC(=O)c3ccncc3)ccc2O[C@@H](C)CCCCO[C@@H]1CN(C)C(=O)Nc1cccc2ccccc12,+,i,+,i
COC(=O)c1ccccc1NC(=O)C(C)Oc1ccccc1 (stereo not drawn),i,i,i,i
C[C@@H]1CCCCO[C@@H](CN(C)C(=O)Nc2ccc(C(F)(F)F)cc2)[C@H](C)CN([C@@H](C)CO)C(=O)c2cc(NC(=O)c3ccncc3)ccc2O1,i,+,i,+
Cc1ccc(OCCCn2cnc3ccccc3c2=O)c([N+](=O)[O-])c1,i,i,i,i
CCCCn1c2ccccc2c2nnc(SCCN3CCOCC3)nc21,i,i,+,i
C[C@@H]1CCCCO[C@H](CN(C)C(=O)CCC(F)(F)F)[C@H](C)CN([C@@H](C)CO)C(=O)c2cc(NC(=O)c3ccncc3)ccc2O1,i,+,i,i
CC(=O)OC1C(C)OC(OC2C(CO)OC(OC(=O)[C@]34CCC(C)(C)CC3C3=CCC5[C@@]6(C)CC[C@H](OC7OC(CO)C(OC8OC(CO)C(OC9OCC(O)C(O)C9O)C(O)C8O)C(O)C7O)[C@@](C)(CO)C6CC[C@@]5(C)[C@]3(C)CC4)C(OC3OC(C)C(O)C(O)C3O)C2O)C(O)C1O (stereo partly drawn),i,+,i,+
CCC(Sc1ccccn1)C(=O)Nc1ccc(Br)cc1 (stereo not drawn),i,i,i,i
CC#CCOC(=O)C1=CCCN(C)C1,+,+,i,+
CC(C)NC(=O)N(C)C[C@H]1OCCCC[C@@H](C)Oc2ccc(NC(=O)Nc3ccc(C(F)(F)F)cc3)cc2C(=O)N([C@@H](C)CO)C[C@H]1C,i,+,i,+
Cc1ccc(NC(=O)c2cccc(NC(=O)CCC(=O)O)c2)cc1C,i,i,i,i
COc1ccc(NC(=O)CSc2ncccn2)cc1Cl,i,i,i,i
Cc1ccc(S(=O)(=O)NC(Cc2c[nH]c3ccccc23)C(=O)O)cc1 (stereo not drawn),i,i,i,i
COC(=O)C1=COC(O[C@@H]2O[C@H](CO)[C@@H](O)[C@H](O)[C@H]2O)[C@@H]2[C@@](C)(O)[C@@H](OC(=O)/C=C\c3ccccc3)C[C@]12O (stereo partly drawn),i,i,i,i
COCCOC(=O)N1C(=O)[C@@]2(c3ccccc31)[C@H](C(=O)N1CCN(c3ncccn3)CC1)[C@H]1C(=O)O[C@H](c3ccccc3)[C@H](c3ccccc3)N1[C@@H]2c1ccc(OCCO)cc1,i,i,i,i
COc1ccc(NC(=S)N2CCN(Cc3c(C)nn(C)c3C)CC2)cc1OC,i,i,i,i
CC(=O)OC1/C=C(/C(=O)O)CC/C=C(/C)C(=O)/C=C\C1(C)C (stereo not drawn),i,i,i,i
CCCN(C)C[C@H]1OCCCC[C@@H](C)Oc2ccc(NS(=O)(=O)c3ccc(OC)cc3)cc2C(=O)N([C@@H](C)CO)C[C@H]1C,i,i,+,+
COc1c(-c2ccccc2)oc2c(CC=C(C)C)c3c(c(OC)c2c1=O)C=CC(C)(C)O3,i,i,i,i
SMILES,STAT3 SMM,NFkB binder,p53 mut binder,Myc binder
O=C1O[C@H](c2ccccc2)[C@H](c2ccccc2)N2[C@H]1[C@@H](C(=O)N1CCCCCCC1)[C@]1(C(=O)Nc3ccc(C#CC4(O)CCCCCC4)cc31)[C@H]2c1ccc(OCCO)cc1,i,+,+,+
COc1ccc([Si](C)(C)[C@H]2[C@H](CCO)O[C@@]3(C(=O)N(Cc4ccccc4)c4ccc(NC(=O)[C@H](C)O)cc43)[C@@H]2C)cc1,i,+,+,i
C[C@H](CCC(=O)O)[C@H]1CCC2[C@@H]3CC[C@@H]4C[C@H](O)CC[C@]4(C)C3C=C[C@@]21C (stereo partly drawn),i,+,i,i
C[C@@H]1CCCCO[C@@H](CN(C)C(=O)Nc2cccc3ccccc23)[C@H](C)CN([C@H](C)CO)C(=O)c2cc(N(C)C)ccc2O1,i,+,i,+
C[C@@H]1O[C@@H](O[C@H]2CC[C@@]3(C)C(CC[C@]4(C)C3CC=C3C5CC(C)(C)CC[C@]5(C(=O)O[C@@H]5O[C@H](CO)[C@@H](O)[C@H](O)[C@H]5O)CC[C@]34C(=O)O)C2(C)C)[C@H](O)[C@H](O)[C@H]1O (stereo partly drawn),i,i,i,i
C[C@H](CO)N1C[C@H](C)[C@H](CN(C)C(=O)NC2CCCCC2)Oc2c(NC(=O)Nc3ccc(F)cc3)cccc2C1=O,i,i,i,i
CC(=O)Nc1cccc(OCC(=O)N(C)c2ccccc2)c1,i,i,i,i
C[C@@H]1CN([C@@H](C)CO)C(=O)c2cc(NC(=O)Nc3ccc(F)cc3)ccc2O[C@@H](C)CCCCO[C@H]1CN(C)C(=O)c1ccccc1,i,i,i,i
COC(=O)C[C@@H]1C(C(=O)O)=CO[C@@H](O[C@@H]2O[C@H](CO)[C@@H](O)[C@H](O)[C@H]2O)/C1=C\COC(=O)/C=C/c1ccccc1,i,i,i,i
C[C@H](CO)N1C[C@H](C)[C@@H](CN(C)Cc2ccc(Cl)c(Cl)c2)Oc2c(NC(=O)C3CCOCC3)cccc2C1=O,i,i,i,i
C[C@@H]1CCCCO[C@H](CN(C)C(=O)Nc2ccc(C(F)(F)F)cc2)[C@@H](C)CN([C@@H](C)CO)C(=O)c2cc(NC(=O)Cc3ccccc3)ccc2O1,i,+,+,i
C[C@@H]1CCC2C(C)(C)[C@H](O)CC[C@]2(C)[C@@]12Cc1c(O)cc3c(c1O2)CNC3=O (stereo partly drawn),i,i,i,i
COc1cc(NC(=O)C(C)Oc2ccccc2)c(Cl)cc1NC(=O)c1ccc(Cl)cc1 (stereo not drawn),i,i,i,i
